The values below come from ChEMBL document CHEMBL3988442, “University of Dundee, Small-Polar-MMV Screening Library” (2021).

About 13,000 (27%) of roughly 48,000 compounds showed an effect of 50% or more. This is one part of the list.

The assay has as its system Wolbachia pipientis. Kind of assay: Anti-Wolbachia Cell-Based Screen. It is filed as functional. Details: scale not given: in the data most compounds retested in dose-response had high values. The note with it: 5 µM.
For the compound `O=C(CCn1cc(Cl)cn1)Nc1nncs1`, the “Percent Effect” value is -12.52%.

For the compound `Cc1cc(Cl)ccc1-n1ncc(C(=O)N(C)CCc2ccccn2)c1N`, the “Percent Effect” value is listed as 185.4%.

Take `COc1ccc(C(O)C(=O)N2CCC(c3nccn3C(C)C)CC2)cc1` (centres undefined): the “Percent Effect” value was -20.71%.

As to `CN(C)c1ncc(CNS(=O)(=O)c2cc(F)ccc2Cl)n1C`, the “Percent Effect” value turned out to be -4.152%.

In the case of `CCS(=O)(=O)c1ccc2c(c1)OCCO2`, the “Percent Effect” value is recorded as -1.362%.

On to `Cc1cnc(N2CCC3(C2)C(=O)N(C)CCN3Cc2cccnc2)nc1.O=C(O)C(F)(F)F.O=C(O)C(F)(F)F` (centres undefined), for which the “Percent Effect” value stood at 1.691%.

On to `CCc1cnc(N)nc1N1CCCC2(CCOCC2)C1`, for which the “Percent Effect” value was 7.215%.

`O=C1CC2(CCSC2)C(=O)N1Cc1ncc(-c2ccccc2)o1` (centres undefined): the “Percent Effect” value is listed as -14.26%.

Regarding `COc1ccc2c(c1)nc1n2[C@@H](CNC(=O)c2cccnc2)COC1`, the “Percent Effect” value is given as -6.986%.

For `C=C1c2ccccc2C(=O)N1CCC(=O)N1CCNC(=O)C1`, the “Percent Effect” value is -10.5%.

In the case of `CN1CCN(C2CCN(Cc3ccc(Cl)s3)CC2)C1=O`, the “Percent Effect” value was determined as -8.107%.

For `CN(Cc1nc(N2CCCC2)ncc1-c1ccncc1)C(=O)C(C)(C)C.Cl`, the “Percent Effect” value is listed as 94.15%.

For `COCC(O)CN1CCC(=O)N(Cc2ccco2)Cc2ccccc21` (centres undefined), the “Percent Effect” value is listed as 86.65%.

Turning to `CCc1nc(Cn2nc(COC)oc2=O)cs1`, the “Percent Effect” value worked out at 8.463%.

Regarding `CC(C)NC(=O)NCc1ccccc1NS(=O)(=O)c1ccccc1`, the “Percent Effect” value came to 15.1%.

On to `Cc1cnc(C(=O)N2Cc3ncn(C)c3C(COCC(C)C)C2)cn1.O=C(O)C(F)(F)F` (centres undefined), for which the “Percent Effect” value is recorded as 101.6%.

As to `O=C(NCCN1CCOCC1)c1ccc(-n2ccc3ccccc32)s1`, the “Percent Effect” value is reported as -14.37%.

`CC(C)NC(=O)CNC(=O)OC(C)(C)C`: the “Percent Effect” value is -14.72%.

On to `Cc1cccc(CO[C@@H]2CC[C@H]3[C@H]2OCCN3Cc2cc(C)on2)n1.O=C(O)C(F)(F)F.O=C(O)C(F)(F)F`, for which the “Percent Effect” value is reported as -3.201%.

As to `Cc1cnn(-c2ccc(C(=O)N3CCCC(n4ccnc4C)C3)cc2)c1` (centres undefined), the “Percent Effect” value is given as 110%.

In the case of `CC(=O)c1ccc(OCC(=O)NS(=O)(=O)c2ccc(Cl)s2)cc1`, the “Percent Effect” value is listed as 1.494%.

On to `FC(F)c1nnc2ccc(N3CCC4(CCOC4)C3)nn12` (centres undefined), for which the “Percent Effect” value is given as -11.38%.

As for `Cc1cnn(CC2CCCN2C(=O)c2cccnc2N(C)C)c1` (centres undefined), the “Percent Effect” value turned out to be -3.738%.

On to `CCn1nc(C)c2nnn(CC(=O)Nc3cccc(Cl)c3)c(=O)c21`, for which the “Percent Effect” value was -0.8024%.

Turning to `CC(C)c1nnc2ccc(N3CCC(C(N)=O)CC3)nn12`, the “Percent Effect” value is listed as 13.6%.

For the compound `CCS(=O)(=O)NCC1Cn2nnc(-c3ccccc3)c2CO1` (centres undefined), the “Percent Effect” value is reported as 4.629%.

As to `O=C(c1ccco1)N1CC[C@@H](N2CCOCC2)[C@@H]1Cc1ccccc1`, the “Percent Effect” value was -19.81%.

For the compound `CN(C)C(=O)C1(C)CN(Cc2cn(C)c3ccc(F)cc23)CCO1` (centres undefined), the “Percent Effect” value worked out at 142.1%.

In the case of `CN(C)C(=O)c1cnn2c1OCCC2`, the “Percent Effect” value is given as 85.82%.

With `CCn1c(C)nnc1SCCNC(=O)c1cnc(C(C)(C)C)nc1O`, the “Percent Effect” value is -1.576%.

In the case of `O=c1c2c(ncn1CCCO)nc1n2CCC1`, the “Percent Effect” value is listed as -24.45%.

With `CSc1ccc(C(=O)N(c2ccc(F)cn2)C2CCOCC2)o1`, the “Percent Effect” value was 4.022%.

`CCOCC1CN(C(=O)c2ccoc2)Cc2cnn(C)c21` (centres undefined): the “Percent Effect” value turned out to be 92.74%.

Consider `CCN(CC)C(=O)c1ccc(Cl)c(NC(=O)c2csnn2)c1`, for which the “Percent Effect” value stood at 102.3%.

Take `CS(=O)(=O)N1CCCC12CCCN(c1nccs1)C2` (centres undefined): the “Percent Effect” value was 4.667%.

For the compound `Cc1cc(CNC(=O)N2CCN(Cc3ccccc3)C[C@H]2C)on1`, the “Percent Effect” value was -6.347%.

`COCCN1CCCC1c1nccnc1Nc1nc(C)cs1` (centres undefined): the “Percent Effect” value was -1.129%.

Consider `CCn1ccnc1C1CCN(Cc2cccc(C)n2)CC1`, for which the “Percent Effect” value was -3.832%.

`O=C1NCCN(C(=O)c2cn3ccsc3n2)C1Cc1ccccc1` (centres undefined): the “Percent Effect” value stood at -8.073%.

`CC(C)CNC(=O)c1cc2c(s1)CCN2Cc1cccnc1`: the “Percent Effect” value was -6.846%.

Consider `CC(C)c1cccc(NC(=O)N2CC(N(C)C)C2)c1`, for which the “Percent Effect” value is -4.396%.

Turning to `COCC(=O)N1CCCC1c1ccnc(Nc2cnccn2)n1` (centres undefined), the “Percent Effect” value is on record as -7.486%.

`CCOCC1CN(Cc2cc(C)on2)Cc2cn(C)nc21` (centres undefined): the “Percent Effect” value is -1.224%.

Consider `CCCOC1CCCN(C(=O)c2ccc(S(N)(=O)=O)cc2)C1` (centres undefined), for which the “Percent Effect” value is 2.275%.

Consider `O=C(Nc1ccc(S(=O)(=O)Nc2c(F)cccc2F)cc1)N1CCCC1`, for which the “Percent Effect” value is -7.034%.

For `CC(C1CC1)N(C)C(=O)c1ccc(-n2ncc(C#N)c2N)cc1` (centres undefined), the “Percent Effect” value was found to be 117.6%.

As to `O=C1COc2cccc(OCc3ccccn3)c2N1`, the “Percent Effect” value turned out to be -1.975%.

Turning to `CC(C)CCN1CCN(Cc2nc(C3CC3)no2)CC1`, the “Percent Effect” value turned out to be -1.38%.

Turning to `CCC(C)NC(=O)CN1CCOCC1` (centres undefined), the “Percent Effect” value was 4.194%.

Take `CC(CC(F)(F)F)NCc1ccccc1-n1ccnc1` (centres undefined): the “Percent Effect” value was 3.95%.

Consider `CN(C)c1ncc(-c2cncn2CCc2ccc3c(c2)OCCO3)cn1.Cl`, for which the “Percent Effect” value came out at 96.16%.

Consider `Cc1cc(C(=O)N2CCCC(c3nncn3C)C2)no1` (centres undefined), for which the “Percent Effect” value amounted to 92.93%.

With `CCN(C(=O)CN1CCCC1c1ccc(OC)cc1)c1ccccc1` (centres undefined), the “Percent Effect” value was 3.138%.

As for `Cc1nn(C(=O)c2cccnc2)c(C)c1C`, the “Percent Effect” value stood at 108.2%.

Consider `COc1cc(C2C3=C(COC3=O)Nc3[nH]nc(C)c32)cc(Br)c1O` (centres undefined), for which the “Percent Effect” value is reported as 6.444%.

As to `CC(C)C(O)CNC(=O)Nc1cccc(-c2nccs2)c1` (centres undefined), the “Percent Effect” value is recorded as 0.8901%.

For `CCOc1ccccc1C(C(=O)O)N(C)Cc1nc(C)c[nH]1` (centres undefined), the “Percent Effect” value came to 110.9%.

Take `CC(C)CCN1C2(CCN(C(=O)C3(C)CC3)C2)c2ccccc2S1(=O)=O` (centres undefined): the “Percent Effect” value was 92.1%.

In the case of `Cc1cnn(CC2CCCN2C(=O)c2ccc(C(N)=O)cn2)c1` (centres undefined), the “Percent Effect” value came out at -6.228%.

For the compound `O=C(Nc1cnc(C2CC2)nc1)N1CCCC1`, the “Percent Effect” value is -9.25%.

Take `CCN(CC)C1COc2ccc(Br)cc2C1=O` (centres undefined): the “Percent Effect” value was 104.3%.

With `Cc1c(CS(C)(=O)=O)cccc1NCC1CCCCC1`, the “Percent Effect” value is 1.975%.

Regarding `CCC(CO)N(CC=C(C)C)Cc1ccsc1` (centres undefined), the “Percent Effect” value was -1.911%.

Turning to `CN(C)Cc1ccc(NC(=O)c2nccn3ccnc23)cc1`, the “Percent Effect” value turned out to be 4.692%.
